# High-throughput results from PubChem.
# PINK1 expr mod – PINK1 expression modulation. Potency, µM (titrated, usually from 76.6 µM), without a hit: at the top dose activation (PINK1 increase), most hits filed as activators. PINK1 immunofluorescence, high-content cytometry, 24 h. 410,000 tested, 0.2% active; active = well fitted activation curve with a large enough effect; inconclusive = small, poorly fitted or top-dose-only effect; cell line not stated here; also: % of control where 0% means no effect; nearly all actives have a fitted effect of over 65% in size
#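 Compound titrations (5 concentrations, 24 h) on a stable cell line; DMSO and CCCP controls. Endpoint: fixed-cell PINK1 immunofluorescence with mitochondrial, cell and nuclear markers, scanned by microplate cytometer.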
# KB-V1 cytotox – KB-V1 MDR subline cytotoxicity | KB-V1 MDR cells viability, CellTiter-Glo, 72 h | Potency, µM (highest dose often 46.1 µM), actives largely listed as cytotoxic | 400,000 tested, 3.4% active | AID 1347076; also: % is scaled to controls: 0 for no effect and ±100 for the full control effect; nearly all actives have a fitted effect of over 60% in size
#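 Cytotoxicity toward P-gp-expressing KB-V1 cells was determined as loss of CellTiter-Glo luminescence after 72 h at 37 degrees C. Compounds were tested in quantitative HTS format across a concentration range, with curves fitted to normalized data.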
# MCF10A rerep – induces DNA re-replication in MCF 10a normal breast cells; 350,000 tested, 2.9% active; Potency, µM (doses to about 46.1 µM), inactives show at the highest dose activity, positive = re-replication, actives largely listed as activators; MCF 10A DNA re-replication, Hoechst nuclear intensity, 48 h; also: % of control where 0% means no effect; nearly all actives have a fitted effect of over 50% in size
# 12-LOX inh – ALOX12 (human) lipoxygenase inhibition | purified 12hLO, xylenol orange hydroperoxide absorbance | P18054 | Potency, µM (titrated, usually from 108 µM), for inactives: at the highest dose activity change, negative = inhibition, actives largely listed as inhibitors | 580,000 tested, 1.1% active; also: % is scaled to controls: 0 for no effect and ±100 for the full control effect
# Target sequence (P18054 whole entry, looked up): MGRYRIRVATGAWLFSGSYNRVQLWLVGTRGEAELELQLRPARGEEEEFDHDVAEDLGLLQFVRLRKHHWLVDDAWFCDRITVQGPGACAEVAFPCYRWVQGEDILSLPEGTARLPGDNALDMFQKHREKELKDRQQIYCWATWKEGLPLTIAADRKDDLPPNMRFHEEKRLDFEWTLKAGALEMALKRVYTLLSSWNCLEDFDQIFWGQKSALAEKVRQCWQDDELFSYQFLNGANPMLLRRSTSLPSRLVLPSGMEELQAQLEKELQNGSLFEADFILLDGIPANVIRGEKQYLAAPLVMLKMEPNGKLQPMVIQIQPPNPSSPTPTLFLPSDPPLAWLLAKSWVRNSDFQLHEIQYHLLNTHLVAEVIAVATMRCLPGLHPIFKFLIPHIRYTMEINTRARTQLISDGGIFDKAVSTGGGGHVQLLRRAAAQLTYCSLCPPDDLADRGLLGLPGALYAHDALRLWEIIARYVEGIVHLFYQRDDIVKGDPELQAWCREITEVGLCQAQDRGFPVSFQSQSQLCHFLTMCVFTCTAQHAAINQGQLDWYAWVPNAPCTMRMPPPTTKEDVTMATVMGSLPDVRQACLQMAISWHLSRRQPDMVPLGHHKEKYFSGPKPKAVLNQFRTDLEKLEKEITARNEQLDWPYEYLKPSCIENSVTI
#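 Purified human 12hLO at 150 nM in 25 mM Hepes, 0.01% Triton X-100, pH 7.0, preincubated 15 min at room temperature with compound. Reaction started with 40 uM arachidonic acid, 30 min at room temperature. Hydroperoxide measured by Fe-xylenol orange, 573/405 nm absorbance ratio.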
# SW480 rerep – inducers of DNA re-replication in SW480 colon cancer cells. SW480 DNA re-replication, Hoechst DNA content imaging, 48 h. Potency, µM (highest dose often 46.1 µM), for inactives: at the highest dose re-replication activation, actives largely listed as activators. 340,000 tested, 1.8% active. AID 624297; also: % of control where 0% means no effect; nearly all actives have a fitted effect of over 55% in size
#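 DNA re-replication was detected as more nuclei of elevated Hoechst intensity after 48 hr exposure to compound (23 nL pinned per well of 250 cells).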
# KB-3-1 tox – kills parental KB-3-1 adenocarcinoma cells; KB-3-1 viability, CellTiter-Glo ATP luminescence, 72 h; Potency, µM (doses to about 46.1 µM), actives largely listed as cytotoxic; 400,000 tested, 1.4% active; AID 1347075; also: % is scaled to controls: 0 for no effect and ±100 for the full control effect; nearly all actives have a fitted effect of over 60% in size
#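 KB-3-1 cells, DMEM (no phenol red) + 10% FBS; compound by pin transfer, 72 h, 37 °C. Readout: CellTiter-Glo luminescence after 10 min. Data normalized, curve-fitted.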
# * = called active by the depositor; i = inactive; ? = inconclusive; nt = not tested or not shown; ! = not active in a repeat; [ ] = another dose, or the depositor's remark. Hits are enriched below; roughly 5.8% of the tested compounds scored in any of these assays. Unless noted, calls follow the shape of the dose curve; as a rule, active = well fitted curve in the direction sought with a large enough effect; inconclusive = small, poorly fitted or top-dose-only effect, or another doubt; inactive = no such curve, though single readings can be large; an effect the other way counts as inactive or inconclusive. Potency is read from the fitted curve at half-maximal effect.
SMILES,PINK1 expr mod,KB-V1 cytotox,MCF10A rerep,12-LOX inh,SW480 rerep,KB-3-1 tox
CC(C)(C)Nc1ncnc2sc(-c3ccccc3)cc12,?,i,18µM*,0%,?,?
CN(C)C(=O)CNS(=O)(=O)c1cc(F)cc(F)c1,nt,nt,nt,-40%,nt,nt
COc1ncnc2sc(-c3ccccc3)cc12,-4%[38.3 µM],?,-1%,24%,2%,i
N#C/C(=C(/O)COc1ccccc1)c1nc2ccccc2s1,?,i,?,-2%,?,?
CCc1nc2c(cnn2-c2ccc(F)cc2)c(=O)n1-c1ccc(N2CCC(C)CC2)cc1,4%,i,3%,-15%,-3%,i
CC(Sc1nnc(-c2cccs2)n1C1CC1)C(=O)NC1(C#N)CCCCC1 (configuration not stated),nt,nt,nt,6%,nt,nt
CCC1(C(=O)N2CCc3ccccc3C2)CCCCC(=O)N1 (configuration not stated),nt,nt,nt,2%,nt,nt
O=C(C1CCC(Cn2c(=S)[nH]c3ccccc3c2=O)CC1)N1CCN(c2ccccc2)CC1 (configuration not stated),1%,i,?,5%,0%,i
CC(C)[C@H](NC(=O)c1ccc(F)cc1)C(=O)NC1=NCCS1,1%,i,2%,?,-2%,i
O=C(Nc1ccc(Br)cc1)c1cccc(-n2cnnn2)c1,0%,i,?,-8%,2%,i
CCC(=O)NC(c1cccs1)c1cc([N+](=O)[O-])c2cccnc2c1O (configuration not stated),5%,i,-4%,3.5µM*,?,i
Oc1cccc2ccc(/C=C/c3ccccc3Cl)nc12,17%,i,13%,-18%,?,i
CCCCNc1c(-c2cccc(-c3cc(C(C)=O)cs3)c2)nc2ccc(C)cn12,1%,21µM*,?,1%,?,?
NC(=O)c1ccc(N2CCN(S(=O)(=O)c3ccccc3)CC2)c([N+](=O)[O-])c1,2%,9.2µM*,35%,-10%,-4%,18µM*
O=S(=O)(O)c1ccc(N=Nc2ccccc2)cc1,0%,i,-1%,-26%,5%,i
CCN(C(=O)COC(=O)c1cc(-c2cccc3ccccc23)nc2ccccc12)C1CCS(=O)(=O)C1 (configuration not stated),5%,18µM*,4%,-28%,11%,i
Cc1cccc(NC(=O)CCN2CCN(Cc3cccc4ccccc34)CC2)c1,nt,nt,nt,28µM*,nt,nt
Cn1cccc1Cc1nnc(SCC(=O)N2CCc3ccccc32)n1-c1ccc(F)cc1,8%,i,4%,473%,2%,i
O=C(Nc1cccc2cccnc12)c1cccc([N+](=O)[O-])c1,4%,i,11%,7%,-24%,i
COC(=O)c1ccc(OC(=O)/C=C/c2ccc(Br)o2)cc1,nt,nt,nt,11µM*,nt,nt
CC(C)C(C#CCN1CCCCC1)(c1ccccc1)c1ccccc1,nt,nt,nt,20µM*,nt,nt
COc1cc2sc(-c3ccccc3OC)c(-c3ccc(O)cc3)c2cc1OC,17%,i,-12%,-11%,?,i
Cc1cc(C(=O)CSc2nc3ccccc3[nH]2)c(C)n1Cc1ccco1,2%,2.1µM*,28%,-7%,1%,?
CCOc1ccc(NC(=O)c2c(OC)cccc2OC)cc1,2%,i,0.65µM*,-1%,-5%,i
Cc1cccc(N2CCN(C(=O)CCn3c(=S)[nH]c4cc5c(cc4c3=O)OCO5)CC2C)c1 (configuration not stated),-4%,10µM*,?,2%,1%,i
SMILES,PINK1 expr mod,KB-V1 cytotox,MCF10A rerep,12-LOX inh,SW480 rerep,KB-3-1 tox
COc1ccc(NC(=O)CSc2nnc(Cc3cccn3C)n2CCc2ccccc2)c(OC)c1,0%[38.3 µM],3.3µM*,?,-2%,2%,i
CCOC(=O)c1c(NC(=O)C(=O)N/N=C(\C)c2ccc(OC)cc2)sc2c1CCCCC2,11%,3.3µM*,8%,13%,-5%,i
CC(C)(C#CC(O)(c1ccccc1)c1ccccc1)N1CCCCC1,0%,i,4%,?,-2%,i
CC(C)c1ccc(S(=O)(=O)N2CCC(C(=O)Nc3nccs3)CC2)cc1,nt,nt,nt,-7%,nt,nt
COc1ccc(-c2nn(-c3ccccc3)cc2CN2CCCC(C#N)C2)c(F)c1 (configuration not stated),nt,nt,nt,17%,nt,nt
COc1cc([C@@H]2[C@H]3CNCC=C3C(C#N)=C(N)C2(C#N)C#N)ccc1OC(C)C,5%,i,-3%,43%,3%,i
Cc1cc(NC(=O)COC(=O)c2cc3ccccc3s2)no1,nt,nt,nt,-1%,nt,nt
COc1ccc2[nH]c3c(c2c1)CCNC31CCN(C(=O)C2CCC2)CC1,nt,nt,nt,6%,nt,nt
COc1ccc2c(c1OC)OCC2C (configuration not stated),14%,15µM*,?,-17%,8%,?
O=S(=O)(c1ccccc1)N1CCN(c2ccnc3cc(Cl)ccc23)CC1,0%,?,10%,-6%,2%,i
COc1cc(CN2CCC(C(=O)N3CCN(c4ccccc4F)CC3)CC2)cc(OC)c1O,-2%[38.3 µM],?,8%,2.5µM*,1%,i
COc1ccc(-c2cc3nc(NCc4ccc(C)cc4C)n(C)c(=O)c3s2)cc1OC,9%,2.6µM*,nt,16%,nt,15µM*
CC(C)OCCCn1c(=NC(=O)c2ccncc2)c(C#N)cc2c(=O)n3ccccc3nc21,11%[38.3 µM],i,-8%,?,-9%,i
COc1ccc2cc(-c3csc(-c4cccnc4)n3)ccc2c1,-1%,i,15µM*,?,16%,i
COc1ccc(COc2cc(-c3cccc(OC)c3)nc3ccc(NC(=O)c4ccc(N(C)C)cc4)cc23)cc1,9%,i,5.8µM*,nt,9.2µM*,4.6µM*
CC(C)(C)OC(=O)C1C(=O)CC(C)(O)C(C(=O)OC(C)(C)C)C1c1cccnc1 (configuration not stated),-1%,i,-3%,0%,0%,i
O=C(c1ccc(Cl)cc1Cl)N(CCS(=O)(=O)N1CCCCC1)Cc1cccnc1,nt,nt,nt,0.5µM*,nt,nt
CC1=C[C@@H](CNC(=O)[C@@H]2CCCC[C@@H]2C(=O)O)[C@H](C(C)C)C[C@H]1Cc1nc2ccccc2[nH]1,nt,nt,nt,48%,nt,nt
CCN(CC)S(=O)(=O)c1cccc(NC(=O)c2ccc(Br)cc2)c1,0%,6.5µM*,8%,-15%,3%,i
Cc1ccc(NC(=O)c2ccc(S(=O)(=O)N3CCCC3)cc2)cc1,0%,23µM*,15%,0%,0%,i
O=C(N/N=C/C(Br)=C/c1ccccc1)c1cnccn1,3%,i,16µM*,178%,3.3µM*,i
